In the supplement of paper PMC9694430:
Where “and” joins values, the source holds several entries; their conditions need not be identical. Equal entries are not always repeated.

What was measured:
Experiment in all cases: thermal shift delta Tm vs DMSO control; higher = stronger stabilization (binding)
Conditions in all cases: 12.5 µM; protein concentration 2 µM
[1] = tested on: LOC_OS01G01410-cb001
Outline: (§1)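 Compounds dissolved in DMSO were added to purified rice kinase domain constructs, which had been expressed in E. coli, for differential scanning fluorimetry. Each well held 19.5 μl of 2 μM kinase in 100 mM potassium phosphate pH 7.5, 150 mM NaCl, 10% glycerol and 5 × SYPRO Orange. Fluorescence was followed from 25°C to 95°C at a rate of 0.05°C/s. Shifts in Boltzmann-fitted melting temperature are triplicate means relative to DMSO-only protein.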

[2] = tested on: LOC_OS01G02750-cb003
Outline: as §1

[3] = tested on: LOC_OS01G10900-cb004
Outline: as §1

[4] = tested on: LOC_OS01G13800-cb001
Outline: as §1

[5] = tested on: LOC_OS01G14860-cb001
Outline: as §1

[6] = tested on: LOC_OS01G21960-cb002
Outline: as §1

[7] = tested on: LOC_OS01G39600-cb002
Outline: as §1

[8] = tested on: LOC_OS01G48390-cb002
Outline: as §1

[9] = tested on: LOC_OS01G51400-cb002
Outline: as §1

[10] = tested on: T1, LOC_OS01G52050-cb004
T1 sequence (whole entry): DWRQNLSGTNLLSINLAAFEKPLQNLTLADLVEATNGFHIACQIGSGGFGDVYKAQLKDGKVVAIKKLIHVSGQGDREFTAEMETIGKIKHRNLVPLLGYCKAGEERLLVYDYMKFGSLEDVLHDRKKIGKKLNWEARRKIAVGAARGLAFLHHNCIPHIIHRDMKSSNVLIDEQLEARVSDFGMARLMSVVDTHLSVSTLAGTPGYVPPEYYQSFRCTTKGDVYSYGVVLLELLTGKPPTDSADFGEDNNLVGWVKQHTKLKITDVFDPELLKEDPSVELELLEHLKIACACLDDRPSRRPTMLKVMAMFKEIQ
Outline: as §1

SMILES | thermal shift delta Tm [1] | thermal shift delta Tm [2] | thermal shift delta Tm [3] | thermal shift delta Tm [4] | thermal shift delta Tm [5] | thermal shift delta Tm [6] | thermal shift delta Tm [7] | thermal shift delta Tm [8] | thermal shift delta Tm [9] | thermal shift delta Tm [10]
CC(C)c1ccc2oc3nc(N)c(C(=O)O)cc3c(=O)c2c1 [Amlexanox] | 0.99 °C | 0.05 °C | 0.62 °C | -0.62 °C | 0.4 °C | -0.2 °C | 2.5 °C | -0.03 °C | 0.2 °C | 1.26 °C
CC#CC(=O)N1CCC[C@H]1c1nc(-c2ccc(C(=O)Nc3ccccn3)cc2)c2c(N)nccn12 [Acalabrutinib (ACP-196)] | 0.74 °C | 0.55 °C | 0.53 °C | 0.19 °C | 0.36 °C | 0.47 °C | 0.15 °C | 0.22 °C | -0.06 °C | -0.21 °C
Cc1[nH]c(/C=C2\C(=O)Nc3ccc(S(=O)(=O)Cc4c(Cl)cccc4Cl)cc32)c(C)c1C(=O)N1CCC[C@@H]1CN1CCCC1 | 1.92 °C | 1.5 °C | 0.36 °C | 0.4 °C | 0.57 °C | 0.17 °C | 3.39 °C | 0.38 °C | -0.1 °C | 0.18 °C
Cc1cccc(Nc2nc(NC3CCCCC3N)ncc2C(N)=O)c1 (stereo not given) | 0.04 °C | 1.48 °C | 0.43 °C | -0.24 °C | 1.5 °C | 1.75 °C | 0.32 °C | 0.09 °C | 0.29 °C | 6.64 °C
CNC(=O)c1cc(Oc2ccc3nc(N[C@@H]4CCCC[C@H]4O)sc3c2)ccn1 | 0.03 °C | 2.05 °C | 1.18 °C | 0.41 °C | -0.2 °C | 0.67 °C | -0.55 °C | 0.91 °C | 0.42 °C | 0.41 °C
Cc1cc(Nc2cc(CN3CCOCC3)c3nc(C)c(Cc4ccc(Cl)cc4F)n3n2)n[nH]1 | 2.97 °C | 3.19 °C | 1.89 °C | -0.62 °C | 7.26 °C | 2.02 °C | 2.41 °C | 5.72 °C | -0.5 °C | 1.05 °C
COc1cc(N2CCC(N3CCN(C)CC3)CC2)ccc1Nc1ncnc(Nc2ccccc2S(=O)(=O)C(C)C)n1 | 0.27 °C | 1.86 °C | 0.08 °C | -0.11 °C | 0.33 °C | 0.28 °C | 0.25 °C | 0.94 °C | 0.37 °C | 0.61 °C
C=CC(=O)Nc1cccc(Oc2nc(Nc3ccc(N4CCN(C)CC4)cc3)nc3ccsc23)c1 | 2.67 °C | 1.02 °C | 2.04 °C | 0.55 °C | 0.91 °C | 1.61 °C | 0.15 °C | 1.38 °C | 0.79 °C | 1.94 °C
Cc1ccc2nc(NCCN)c3ncc(C)n3c2c1 | 0.42 °C | 0.41 °C | 1.16 °C | 0.4 °C | 0.19 °C | 0.57 °C | -0.24 °C | 1.79 °C | 0.09 °C | 0.5 °C
C[C@@H](Oc1cc(-c2cnn(C3CCNCC3)c2)cnc1N)c1c(Cl)ccc(F)c1Cl | 2.96 °C | 1.71 °C | 1.58 °C | -0.59 °C | 0.41 °C | -0.27 °C | 0.93 °C | 5.62 °C | 0.05 °C | 4.57 °C
Cc1cc(Nc2cc(N3CCN(C)CC3)nc(Sc3ccc(NC(=O)C4CC4)cc3)n2)n[nH]1 [Tozasertib (VX-680, MK-0457)] | 6.12 °C | 6.08 °C | 2.83 °C | 0.07 °C | 1.86 °C | 1.49 °C | 10.2 °C | 3.05 °C | 0.88 °C | 1.66 °C
O=C(Nc1cccc(C(F)(F)F)c1)c1cccc2cc(Oc3cc(CO)ncn3)ccc12 | 0.74 °C | 0.11 °C | 0.77 °C | 0.56 °C | 0.71 °C | 0.94 °C | -0.03 °C | 0.4 °C | 0.1 °C | 0.38 °C
Cc1nc(N)sc1-c1ccnc(Nc2ccc(N3CCOCC3)cc2)n1 | 5.75 °C | 10.4 °C | 1.74 °C | 0.29 °C | 2.6 °C | 2.06 °C | 3.24 °C | 2.34 °C | 0.68 °C | 6.52 °C
Cc1cc(C(C)Nc2ccccc2)c2nc(N3CCOCC3)cc(=O)n2c1 (stereo not given) | 1.33 °C | -0.12 °C | 0.5 °C | 0.23 °C | 1.25 °C | 0.01 °C | 0.8 °C | 1.36 °C | 0.16 °C | 0.56 °C
Cc1cnc(-c2cnc(NCCNc3ccc(C#N)cn3)nc2-c2ccc(Cl)cc2Cl)[nH]1 | 0.25 °C and -0.35 °C | 1.32 °C and 0.93 °C | 0.52 °C and -0.13 °C | 0.39 °C and 0.37 °C | 7.39 °C and 7.4 °C | 1.7 °C and 1.69 °C | 0.07 °C and 1.56 °C | 0.47 °C and 0.64 °C | 0.25 °C and 0.6 °C | 0.73 °C and 0.53 °C
NC(=O)c1cnc(N[C@@H]2CCCC[C@@H]2N)nc1Nc1cccc(-n2nccn2)c1 | 0.52 °C | 0.79 °C | -0.04 °C | -0.14 °C | 3.33 °C | 1.47 °C | 0.85 °C | 0.37 °C | 1.02 °C | 5.03 °C
CNc1nc(Nc2cn(C(C)(C)C#N)nc2C)ncc1C(F)(F)F | 0.23 °C | 1.65 °C | 0.23 °C | 0.93 °C | 0.11 °C | 1.18 °C | -0.3 °C | 0.76 °C | 0.31 °C | 0.37 °C
Cn1cc(C2=C(c3ccc(Cl)cc3Cl)C(=O)NC2=O)c2ccccc21 | 4.05 °C | 13.7 °C | 6.42 °C | 1.69 °C | 6.48 °C | 4.64 °C | 18.2 °C | 2.99 °C | 13.9 °C | 14.6 °C
COc1cc(Nc2ncc(F)c(Nc3ccc4c(n3)NC(=O)C(C)(C)O4)n2)cc(OC)c1OC [R406 (free base)] | 0.61 °C | 1.68 °C | 0.13 °C | 0.48 °C | 5.16 °C | 4.15 °C | 5.87 °C | 0.31 °C | 0.55 °C | 8.56 °C
Cc1nc(-c2cn3c(n2)-c2ccc(-c4cnn(C(C)(C)C(N)=O)c4)cc2OCC3)n(C(C)C)n1 [Taselisib (GDC 0032)] | 2.11 °C | -0.1 °C | 0.24 °C | 0.32 °C | -0.05 °C | 0.03 °C | -0.05 °C | 0.45 °C | 0.03 °C | 0.13 °C
